Most compounds without a hit are left out; they make up all but 9.3% or so of the library.
HCMV inh: human cytomegalovirus inhibition | HFF cells, HCMV-luciferase reporter, 72 h; hits give low values | activity change, negative = inhibition, % at 57.5 µM | 410,000 compounds, 4.5% hits; in the data active means activity change below about -60%; inconclusive means no clear call, values can overlap the other calls; inactive means above about -39%
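Inhibition of viral replication was scored as loss of reporter luminescence in HFFs infected with HCMV-luciferase (MOI 1 PFU/cell) for 72 h; compounds tested at 2 doses, normalized to buffer and Salinomycin controls.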
Sm TGR inh: inhibitors of Schistosoma mansoni thioredoxin glutathione reductase; 360,000 compounds, 3% hits; purified TGR, DTNB reduction, TNB absorbance 405 nm; Potency, µM (highest dose often 114 µM), actives largely listed as inhibitors; Q962Y6; further: nearly all actives have a fitted effect of over 60% in size
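Kinetic colorimetric format: TGR-catalysed, NADPH-driven DTNB reduction monitored via TNB absorbance. Enzyme dispensed at 20 nM; compound exposure 15 min at room temperature before reaction start.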
FMDV antiviral: antivirals against foot and mouth disease virus; FMDV antiviral cell-based qHTS; Potency, µM (highest dose often 57.9 µM), usual class: inhibitors; 410,000 compounds, 1.2% hits; calls by dose curve; tested in HEK293T cells; further: read-out not given here; nearly all actives have a fitted effect of over 45% in size
VACV Venus inh: vaccinia inhibition (Venus reporter); Potency, µM (doses to about 36.5 µM), actives largely listed as inhibitors; 330,000 compounds, 0.46% hits; AID 720580; Vaccinia virus Venus reporter expression, fluorescence; calls by dose curve; tested in A549 cells; further: nearly all actives have a fitted effect of over 30% in size
Vaccinia mCherry: inhibitors of vaccinia virus infection (mCherry reporter signal); Vaccinia virus mCherry reporter infection, fluorescence; 310,000 compounds, 0.63% hits; Potency, µM (doses to about 36.5 µM), usual class: inhibitors; calls by dose curve; tested in A549 cells; further: nearly all actives have a fitted effect of over 35% in size
HCV inh: HCV inhibition; 340,000 compounds, 3.4% hits; AID 651820; Potency, µM (titrated, usually from 41.8 µM), usual class: inhibitors; Huh7.5.1 HCVcc-Cre infection, luciferase reporter, 44 h
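Cells (1,000/well) were plated 4 h before compound, then infected with HCVcc-Cre virus (~0.5 moi). After 44 h further culture, infection was read as luciferase luminescence following a 15 min substrate incubation at room temperature.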
Hits are given with their value; [ ] = dose if it differs, or a comment. Unless noted, the call rests on the fitted dose curve; in most records, active means well fitted curve in the direction sought with a large enough effect; inconclusive means small, poorly fitted or top-dose-only effect, or another doubt; inactive means no such curve, though single readings can be large; an effect the other way counts as inactive or inconclusive.

NC(=O)c1sc2nc3c(c(-c4ccc(Cl)cc4)c2c1N)CCCC3 was read as HCMV inh -61, Sm TGR inh inactive, FMDV antiviral inactive, VACV Venus inh inconclusive, Vaccinia mCherry inconclusive and HCV inh inconclusive.
Screening O=C(NC(=S)NCCc1ccccc1)C1CCCCC1 returned HCMV inh inactive, Sm TGR inh inconclusive, FMDV antiviral inactive, VACV Venus inh inactive, Vaccinia mCherry inactive and HCV inh inconclusive.
O=C(/C=C/c1ccco1)Nc1ccc2c(c1)OCCO2 was read as HCMV inh inactive, Sm TGR inh 20µM, FMDV antiviral inactive, VACV Venus inh inactive, Vaccinia mCherry inactive and HCV inh inactive.
`O=C(NNC(=S)NC1CC2C=CC1C2)c1ccncc1` (stereo not given) gave HCMV inh inactive, Sm TGR inh inactive, FMDV antiviral inactive, VACV Venus inh inactive[7.34 µM], Vaccinia mCherry inactive[7.34 µM] and HCV inh inactive.
Cc1ccc(NC(=O)c2c(NC(=O)Cc3ccccc3)sc3c2CCCC3)cc1 was read as HCMV inh inactive, Sm TGR inh inactive, FMDV antiviral inactive, VACV Venus inh inactive and Vaccinia mCherry inactive.
Screening COc1cc(C2c3cc4c(cc3OC(C)(N3CCCC3)C2C)OCO4)cc(OC)c1OC (stereo not given) returned HCMV inh -68.0, FMDV antiviral inactive, VACV Venus inh inconclusive, Vaccinia mCherry inconclusive and HCV inh inconclusive.
For O=C(/C=C/c1ccco1)NC(=S)Nc1ccc(N2CCOCC2)c(Cl)c1 the results were HCMV inh inactive, Sm TGR inh 40µM, FMDV antiviral inactive, VACV Venus inh inactive and HCV inh inactive.
`CN(C)S(=O)(=O)Oc1ccc(Cl)cc1C(=O)Nc1ccc(F)cc1F` gave HCMV inh inactive, Sm TGR inh inactive, FMDV antiviral inactive, VACV Venus inh inactive, Vaccinia mCherry inactive and HCV inh inconclusive.
`CN1CCN(c2ccc(-c3cc(NC=O)c4ncc(-c5ccc(F)c(Cl)c5)n4c3)cc2)CC1` gave HCMV inh -92, FMDV antiviral inactive, VACV Venus inh inactive and Vaccinia mCherry inconclusive.
O=C(C#Cc1ccccc1)c1cccc([N+](=O)[O-])c1 was read as HCMV inh inactive, Sm TGR inh 0.25µM, FMDV antiviral 25µM, VACV Venus inh inactive, Vaccinia mCherry inactive and HCV inh inconclusive.
Cc1cc(OC(=O)c2ccc(C(F)(F)F)cc2)c([N+](=O)[O-])c(=O)[nH]1 was read as HCMV inh inactive, Sm TGR inh inactive, FMDV antiviral inactive, VACV Venus inh inactive, Vaccinia mCherry inactive and HCV inh inactive.
Cc1ccc2c(CC(=O)N3CCOCC3)coc2c1 was read as HCMV inh inactive, FMDV antiviral inactive and HCV inh inactive.
For Clc1cccc(-c2nc3ccccn3c2Nc2ccc3c(c2)OCCO3)c1 the results were HCMV inh -104, Sm TGR inh inactive, FMDV antiviral inactive, VACV Venus inh inactive and Vaccinia mCherry inactive.
For O=C(COC(=O)CNC(=O)c1ccco1)Nc1ccc(Cl)cn1 the results were HCMV inh inactive, Sm TGR inh inactive, FMDV antiviral inactive, VACV Venus inh inactive, Vaccinia mCherry inactive and HCV inh inactive.
C=CCc1cccc(/C=N/NC(=O)CCC(=O)Nc2ccc(F)cc2)c1O was read as HCMV inh -84, Sm TGR inh inactive, FMDV antiviral inactive, VACV Venus inh inconclusive, Vaccinia mCherry inconclusive and HCV inh inconclusive.
For CC(c1ccccc1)C1C(C#N)=C(N)OC2=C1C(=O)CC(C)(C)C2 (stereo not given) the results were HCMV inh -65, Sm TGR inh inactive, FMDV antiviral inactive and HCV inh inactive.
